Laboratory results published in PubChem BioAssay AID1159580 (chemical genetic matrix, 2015).
“And” between values parts separate entries of the source, which are not always exact repeats. Equal values may be shown once. Among all 5,500 compounds or so, about 2,000 (36%) were called active. Another 18% or so got no clear call; they are omitted. No stated cut-off is given here; in the data, active means normalized growth mostly below about 0.91 (no sharp cut-off); inconclusive means no clear call, values can overlap the other calls; inactive means mostly above about 0.92. This is one part of the list.

Test: chemical genetic growth profiling, strain panel (AID 1159580);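 further: tested at 20 µM; growth read once vehicle control cultures reached saturation at 30 °C; 1 = growth at the plate median or of vehicle wells; lower values mean less growth of the strain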
Conditions: S. cerevisiae deletion strains, growth OD

Measured: normalized growth

NCCc1ccc(O)cc1
inactive: locus YAL021C, strain ccr4, hits give low values 0.995 | locus YAL026C, strain drs2, hits give low values 0.963 | locus YAL030W, strain snc1, hits give low values 0.989 | locus YAL040C, strain CLN3, hits give low values 0.988 | locus YBL061C, strain skt5, hits give low values 0.975 | locus YBR009C, strain hhf1, hits give low values 0.985 | locus YBR021W, strain FUR4, hits give low values 0.97 | locus YBR023C, strain chs3, hits give low values 0.98 | locus YBR171W, strain sec66, hits give low values 0.957 | locus YBR229C, strain ROT2, hits give low values 0.999 | locus YBR231C, strain swc5, hits give low values 0.961 | locus YBR279W, strain paf1, hits give low values 0.983 | locus YCL011C, strain gbp2, hits give low values 0.997 | locus YCL016C, strain dcc1, hits give low values 1.01 | locus YCL029C, strain bik1, hits give low values 1.01 | locus YCL061C, strain MRC1 (second series), hits give low values 1.01 | locus YCL069W, strain vba3, hits give low values 0.99 | locus YCR088W, strain abp1, hits give low values 0.972 | locus YDL005C, strain med2, hits give low values 0.972 | locus YDL035C, strain GPR1, hits give low values 1.01 | locus YDL040C, strain nat1, hits give low values 0.984 | locus YDL074C, strain BRE1, hits give low values 0.99 | locus YDL101C, strain DUN1, hits give low values 1 | locus YDL185W, strain tfp1, hits give low values 1 | locus YDL192W, strain arf1, hits give low values 1 | locus YDR001C, strain nth1, hits give low values 0.975 | locus YDR069C, strain doa4, hits give low values 0.945 | locus YDR101C, strain arx1, hits give low values 0.991 | locus YDR137W, strain rgp1, hits give low values 0.981 | locus YDR150W, strain NUM1, hits give low values 1.01 | locus YDR159W, strain sac3, hits give low values 0.905 | locus YDR162C, strain NBP2, hits give low values 1.01 | locus YDR195W, strain ref2 0.928 | locus YDR297W, strain sur2, hits give low values 0.978 | locus YDR318W, strain mcm21, hits give low values 0.997 | locus YDR334W, strain swr1, hits give low values 0.967 | locus YDR335W, strain msn5, hits give low values 0.983 | locus YDR363W, strain ESC2, hits give low values 1.01 | locus YDR388W, hits give low values 1 | locus YDR392W, strain spt3, hits give low values 0.935 | locus YDR502C, strain sam2, hits give low values 0.989 | locus YEL003W, strain gim4, hits give low values 0.969 | locus YEL037C, strain rad23, hits give low values 0.977 | locus YEL061C, strain CIN8 (second series), hits give low values 0.975 | locus YEL061C, strain CIN8, hits give low values 1 | locus YER002W, strain NOP16, hits give low values 0.994 | locus YER015W, strain faa2, hits give low values 0.994 | locus YER016W, strain bim1, hits give low values 0.985 | locus YER110C, hits give low values 0.993 | locus YER111C, strain swi4, hits give low values 0.981 | locus YER155C, strain BEM2 (second series), hits give low values 0.951 | locus YER155C, strain BEM2, hits give low values 1.01 | locus YER167W, strain BCK2, hits give low values 1 | locus YFR010W, strain ubp6, hits give low values 0.957 | locus YGL078C, strain dbp3, hits give low values 0.994 | locus YGL086W, strain mad1, hits give low values 0.966 | locus YGL167C, strain pmr1, hits give low values 0.972 | locus YGL173C, strain kem1, hits give low values 0.964 | locus YGL227W, strain vid30, hits give low values 0.978 | locus YGL240W, strain doc1, hits give low values 0.96 | locus YGL248W, strain PDE1, hits give low values 1.01 | locus YGL253W, strain hxk2, hits give low values 0.972 | locus YGR078C, strain PAC10, hits give low values 1.01 | locus YGR135W, strain pre9, hits give low values 0.997 | locus YGR229C, strain SMI1, hits give low values 1.01 | locus YGR252W, strain gcn5, hits give low values 1.01 | locus YHR013C, strain ard1, hits give low values 0.97 | locus YHR027C, strain rpn1, hits give low values 0.99 | locus YHR030C, strain SLT2, hits give low values 1 and 0.976 | locus YHR079C, strain IRE1 (second series), hits give low values 0.994 | locus YHR079C, strain IRE1, hits give low values 0.976 | locus YHR094C, strain hxt1, hits give low values 1.01 | locus YHR129C, strain ARP1, hits give low values 1.01 | locus YHR142W, strain chs7, hits give low values 0.982 | locus YHR200W, strain rpn10, hits give low values 1.03 | locus YIL066C, strain RNR3, hits give low values 1.01 | locus YIL073C, strain SPO22, hits give low values 0.985 | locus YIL125W, strain kgd1, hits give low values 0.985 | locus YIR030C, strain dcg1, hits give low values 0.996 | locus YJL092W, strain hpr5, hits give low values 0.973 | locus YJL095W, strain BCK1 (second series), hits give low values 0.978 | locus YJL095W, strain BCK1, hits give low values 1.01 and 0.995 | locus YJL115W, strain asf1, hits give low values 0.963 | locus YJL129C, strain trk1, hits give low values 0.967 | locus YJL134W, strain LCB3, hits give low values 1.01 | locus YJL154C, strain vps35, hits give low values 0.975 | locus YJL164C, strain tpk1, hits give low values 0.998 | locus YJL166W, strain qcr8, hits give low values 0.986 | locus YJL168C, strain set2, hits give low values 1 | locus YJL187C, strain SWE1 (second series), hits give low values 1.01 | locus YJL187C, strain SWE1, hits give low values 0.984 | locus YJR043C, strain POL32, hits give low values 1.02 | locus YJR066W, strain TOR1, hits give low values 0.932
